# Sampled rows, rich in hits. Any-hit rate of the full collection: about 27%.
# CYP2C19 activ = human CYP2C19 activators, primary screen, biochemical, luminescence. Cytochrome P450 2C19 (Homo sapiens), P33261. recombinant CYP2C19, luciferin-H EGE luminescence; stronger effect = higher value; 0 = fully inhibited enzyme, 1 = untreated enzyme. activation factor at 5 µM. 96,000 tested, under 10 active;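 active means activation factor of at least 2 at 5 µM in the primary screen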;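 further: 0 = wells with 2.5 mM tranylcypromine and 1 = vehicle-only wells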
# CYP2C19 inh = blockers of cytochrome P450 2C19 activity – biochemical, luminescence, ADME assay, primary screen. P33261. CYP2C19 Supersomes, luciferin-H EGE luminescence, 30 min. inhibition, % at 5 µM. 21% of 96,000 active. AID 778, 2007;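 active means CYP2C19 inhibition above a set limit at 5 µM in the primary screen, cut at about 50% in these data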;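 further: plate controls were negative control wells for no effect and 2.5 mM tranylcypromine positive control for full effect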
# sEH inhibitor = soluble epoxide hydrolase inhibitors, primary screen, biochemical, human sEH; Bifunctional epoxide hydrolase 2 (Homo sapiens), P34913; recombinant human sEH enzymatic activity assay; AID 707, 2007; inhibition, % at 2 µM; 0.34% of 91,000 active; in the data active means inhibition above about 80%
# CYP2C9 inhib = blockers of cytochrome P450 2C9 activity – biochemical, luminescence, ADME assay, primary screen | P11712 | CYP2C9 Supersomes, luciferin-H conversion | inhibition, % at 5 µM | 20% of 96,000 active;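 active means blocking of liver enzyme CYP2C9 beyond about 50% at 5 µM, limit read from the data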
# Target sequence (P11712 whole entry, looked up): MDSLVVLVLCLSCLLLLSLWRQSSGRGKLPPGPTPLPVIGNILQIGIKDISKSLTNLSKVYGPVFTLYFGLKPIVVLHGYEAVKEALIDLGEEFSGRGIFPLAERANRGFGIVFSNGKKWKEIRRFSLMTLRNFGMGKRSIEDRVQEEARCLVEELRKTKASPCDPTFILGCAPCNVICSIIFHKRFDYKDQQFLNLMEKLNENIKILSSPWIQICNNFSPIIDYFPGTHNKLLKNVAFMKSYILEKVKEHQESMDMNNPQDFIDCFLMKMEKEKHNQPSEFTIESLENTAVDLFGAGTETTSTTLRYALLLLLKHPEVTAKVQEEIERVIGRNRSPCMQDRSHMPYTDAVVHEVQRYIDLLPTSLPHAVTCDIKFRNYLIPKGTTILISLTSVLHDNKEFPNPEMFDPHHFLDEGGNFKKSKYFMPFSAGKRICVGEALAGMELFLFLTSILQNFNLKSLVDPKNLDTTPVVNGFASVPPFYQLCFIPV
# sEH activator = soluble epoxide hydrolase activators, primary screen, biochemical, human sEH; purified human sEH enzymatic activity, activator screen; 0.04% of 91,000 active; activation, % at 2 µM; Bifunctional epoxide hydrolase 2 (Homo sapiens), P34913; in the data active means activation above about 37%
# CYP2C9 activ = human CYP2C9 activators, primary screen, biochemical, luminescence; Cytochrome P450 2C9 (Homo sapiens), P11712; recombinant CYP2C9, luciferin-H conversion; stronger effect = higher value; factor 1 = untreated enzyme, 0 = blocked; activation factor at 5 µM; 1.4% of 96,000 active; AID 1024, 2008;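 active means activation factor of 2 or more for CYP2C9 at a 5 µM dose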;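 further: 0 = sulfaphenazole-blocked wells and 1 = vehicle-only wells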
# Active calls of the source: *; x = not tested or not shown.
SMILES,CYP2C19 activ,CYP2C19 inh,sEH inhibitor,CYP2C9 inhib,sEH activator,CYP2C9 activ
O=C(CSc1nc2ccc([N+](=O)[O-])cc2[nH]1)NC1CCCCC1,0.4,64*,-13,62*,11,0.4
CCn1c(=NC(=O)CSCC(=O)Nc2nccs2)sc2ccccc21,0.1,92*,3,84*,-1,0.2
COC(=O)c1ccc(C(=O)OC)c(NC(=O)COC(=O)C23CC4CC(CC(O)(C4)C2)C3)c1,0.9,13,-7,58*,5,0.4
CCC(=O)c1ccc(N2CCN(C(=O)Cc3ccccc3)CC2)c(F)c1,0.2,78*,13,95*,-9,0
c1csc(-c2nnsc2-c2nc3ccccc3[nH]2)c1,0.3,73*,x,27,x,0.7
C=C(C)COc1ccc2oc(C)c(C(=O)OCCOC)c2c1,0.2,84*,4,60*,-6,0.4
CC1CCN(C(=O)COC(=O)[C@H](C)NS(=O)(=O)/C=C/c2ccccc2)CC1,0.6,37,-10,-64,8,1.6
O=C(/C=C/N1CCOCC1)c1ccc(-c2ccccc2)cc1,0.8,21,-15,89*,16,0.1
Cc1cc(C)c2[nH]c(=O)c(CN(Cc3ccc4c(c3)OCO4)Cc3nnnn3C3CCCC3)cc2c1,0.2,84*,16,91*,-15,0.1
CCCCCNc1nc(N2CCCC2)c2c(c1C#N)CCN(C)C2,0.7,29,6,30,-7,0.7
Cc1cc(C)n(-c2ccc(C(=O)C(C#N)c3nc4ccccc4n3C)cc2)n1 (stereo not given),0.7,30,-23,-3,23,1
Cc1[nH]c2ccccc2c1C(c1ccccn1)N1CCC(C)CC1 (stereo not given),0.5,50,x,-14,x,1.1
COc1ccc(/C=N/NC(=O)C2CCN(c3ncc(C(F)(F)F)cc3Cl)CC2)cc1,1,2,26,12,-24,0.9
C=C(C)Cn1c(=O)c2c(nc3n2CCN3c2cccc(Cl)c2C)n(C)c1=O,0.9,6,x,50*,x,0.5
CC1(C)CC2(CCO1)N1CC3(C)CN2CC(C)(C1)C3O (stereo not given),0.9,8,6,52*,-2,0.5
CCOc1ccc(Br)cc1S(=O)(=O)Nc1nc(CN2CCOCC2)nc2sc(C)c(C)c12,0.8,17,-16,30,14,0.7
COc1cccc(NC(=O)CSc2nc3c(c(=O)n2C)SC(C)C3)c1 (stereo not given),0.1,93*,x,75*,x,0.2
CCc1ccc(C(C(=O)NCc2ccc(OC)cc2)N(CCOC)C(=O)Cc2cccs2)cc1 (stereo not given),0.7,25,-7,43,10,0.6
COc1ccc(-n2nc(C(=O)NCC(=O)NCc3ccco3)c3ccccc3c2=O)cc1Cl,1,-2,-3,36,3,0.6
c1cnc(SCCOc2ccc3c(c2)CCC3)nc1,0.9,14,7,23,-5,0.8
CCOC(=O)c1ccccc1NC(=O)CN1C(=O)c2ccccc2S1(=O)=O,1,-2,-8,21,8,0.8
COc1ccccc1NS(=O)(=O)c1ccc(O)c(C(N)=O)c1,0,100*,-9,14,7,0.9
N#C/C(=N\Nc1ccc(Cl)cc1)C(=O)c1ccccc1,0.3,69*,-5,7,8,0.9
CC(C)OC(=O)CSc1nnc(-c2ccc(Cl)cc2)n1N,0.5,47,0,4,1,1
CCOC(=O)c1cc(C(=O)OCC)c2cc(Br)ccc2n1,0.5,47,6,64*,-6,0.4
SMILES,CYP2C19 activ,CYP2C19 inh,sEH inhibitor,CYP2C9 inhib,sEH activator,CYP2C9 activ
COc1ccc(C(=O)N2c3cc4c(cc3C(C)=CC2(C)C)OCO4)cc1,0.1,92*,4,95*,-1,0
CC(C)c1ncc(C(O)c2cccc3ccccc23)n1C (stereo not given),1,2,2,1,-1,1
CCCCN(CC)c1nc(-c2ccncc2)nc2ccccc12,0,96*,-8,94*,7,0.1
CCN(CC)CC(=O)NCC1(c2ccccc2)CCOCC1,1,-2,5,22,-4,0.8
Cc1ccc(C(=O)OCC(=O)Nc2sc3c(c2C#N)CCCCC3)cc1NC(=O)c1ccco1,0.4,60*,-1,92*,0,0.1
Cc1cccc(C)c1NC(=O)C(c1ccccc1)N1CCC1=O (stereo not given),1.1,-5,2,-14,-2,1.1
COCCn1c(SCC(=O)N2CCCc3ccccc32)nc2c(c1=O)SC(C)C2 (stereo not given),0.7,34,6,95*,-4,0
O=C(Nc1ccccc1C(F)(F)F)N1CCN(c2ccc3nnc(-c4ccc(F)cc4)n3n2)CC1,0.8,23,x,65*,x,0.3
COC(=O)c1ccc(C)c(NS(=O)(=O)c2ccc(C)c([N+](=O)[O-])c2)c1,0.1,90*,21,80*,-19,0.2
Clc1ccc(-c2nc3ccccc3n2OCc2ccccc2)cc1,1,-3,2,-5,-4,1.1
CC(=O)Nc1cc(C(F)(F)F)ccc1Oc1cccc(Br)c1,0,98*,-2,58*,3,0.4
Cc1ccc(NC(=O)CN2CC(C)SC2=NC2CCCCC2)cc1 (stereo not given),0.2,82*,2,10,-2,0.9
O=CN1CCN(C(C(=O)NC2CCCC2)c2ccc(Cl)cc2)CC1 (stereo not given),0.8,25,-7,-4,5,1
COC(=O)COc1ccc(S(=O)(=O)Nc2ccc3c(c2)OCCO3)cc1Cl,0,98*,3,92*,-2,0.1
Cn1c(CN2CCCCC2)c(C#N)c2ccccc21,0,98*,-6,13,6,0.9
CN(CCc1ccccn1)Cc1ccc(Cl)cc1,0.5,53*,-5,-24,4,1.2
Cc1nc(SCC(=O)CC(=O)OC(C)C)c(C#N)c(C)c1C,0.4,64*,-13,23,16,0.8
Cn1cnnc1SCCNS(=O)(=O)c1ccccc1,1,3,6,-3,-4,1
CCOC(=O)CNC(=O)c1c(C)nn(-c2ccccc2)c1Cl,0.9,8,-17,4,14,1
O=C(OCCN1CCOCC1)c1cccs1,1,2,13,-11,-14,1.1
CC1CCCN(CC(=O)Nc2ccc(S(=O)(=O)N3CCCCC3)cc2)C1 (stereo not given),x,x,30,x,-30,x
CC(C)(C)C1(C)OC(C(=O)NC2CCCCC2)C(C(=O)NC2CCCCC2)O1 (stereo not given),0.8,18,x,12,x,0.9
Cc1cccc(NC(=O)CSc2nnc(-c3ccccc3)n2N)c1C,0.5,55*,-6,47,7,0.5
